Compounds with a hit are over-represented: about 2.4% of the library has one in this group of screens.
Pol eta inh – DNA polymerase eta (human) inhibition; recombinant Pol eta, fluorescent DNA replication assay; Potency, µM (titrated, usually from 114 µM), for the others: at the top dose activity change, negative = inhibition, hits mostly inhibitors; actives 1.2% (n = 390,000); AID 588591; also: % is scaled to controls: 0 for no effect and ±100 for the full control effect
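Pol eta at 10 nM preincubated with compounds 15 min at room temperature; reaction started with fluorescent substrate (50 nM final) and read kinetically at 0 and 10 min.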
FEN1 inhibitor – human FEN1 inhibition. AID 588795. actives 0.35% (n = 390,000). Potency, µM (highest dose often 114 µM), for inactives: at the highest dose activity change, negative = inhibition, usual class: inhibitors. Recombinant FEN1 flap cleavage, fluorescence, 15 min. P39748; also: % is scaled to controls: 0 for no effect and ±100 for the full control effect; nearly all actives have a fitted effect of over 65% in size
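Compounds are tested as a concentration series against 10 nM FEN1; after a 15 min room-temperature preincubation, 50 nM substrate starts cleavage, with plate reads at 0 and 15 min. Normalized responses are fitted by a Hill equation.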
WRN helicase inh – inhibitors of human WRN helicase; Potency, µM (titrated, usually from 114 µM), without a hit: at the highest dose activity change, negative = inhibition, actives largely listed as inhibitors; Q14191; actives 0.46% (n = 360,000); WRN helicase unwinding, fluorescent forked duplex, kinetic; also: % is scaled to controls: 0 for no effect and ±100 for the full control effect; nearly all actives have a fitted effect of over 55% in size
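Primary qHTS, 1536-well format. 20 nM WRN + compound, 15 min RT; start with 100 nM forked fluorophore/quencher duplex, 2 mM ATP (final); kinetic read ex 525/em 598 nm.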
POLB inh – blocks human DNA polymerase beta activity. Pol beta primer extension/strand displacement, fluorescence kinetic. AID 485314. actives 1.3% (n = 340,000). Potency, µM (series often up to 114 µM), for inactives: top-dose activity change, negative = inhibition, actives largely listed as inhibitors; also: % is scaled to controls: 0 for no effect and ±100 for the full control effect
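10 nM enzyme + cpd, 15 min RT; start with substrate 50 nM final; read 0 min and after 10 min RT. Corrected, normalized data; 4-parameter Hill curve fit.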
Pol kappa inh – inhibitors of human DNA polymerase kappa; AID 588579; actives 0.53% (n = 400,000); Potency, µM (series often up to 107 µM), for the others: top-dose activity, negative = inhibition, actives largely listed as inhibitors; purified Pol kappa, fluorescent DNA synthesis assay, 10 min; also: % is scaled to controls: 0 for no effect and ±100 for the full control effect
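Fluorescent qHTS in 1536-well format: enzyme (10 nM) and compound sat 15 min at room temperature before 50 nM substrate (final) was added. Signal taken at 0 and 10 min; no-enzyme buffer wells were negative controls.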
POLI inh – inhibitors of human DNA polymerase iota | Q9UNA4 | Pol iota fluorescent replication assay, 10 min | Potency, µM (titrated, usually from 115 µM), for the others: at the top dose activity, negative = inhibition, usual class: inhibitors | actives 1% (n = 390,000)
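Pol iota at 10 nM preincubated 15 min with compounds at room temperature; reaction started with fluorescent substrate, 50 nM final. Fluorescence read kinetically at 0 and 10 min; buffer-only wells as negative control.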
An asterisk follows results filed as active; u = inconclusive; x = no result shown; ! = not active in a repeat; [ ] = another dose, or the depositor's remark. Calls follow the shape of the dose curve; as a rule, active = well fitted curve in the direction sought with a large enough effect; inconclusive = small, poorly fitted or top-dose-only effect, or another doubt; inactive = no such curve, though single readings can be large; an effect the other way counts as inactive or inconclusive. Potency is read from the fitted curve at half-maximal effect.

SMILES | Pol eta inh | FEN1 inhibitor | WRN helicase inh | POLB inh | Pol kappa inh | POLI inh
COc1c2c(cc3c1OCO3)CCN(C)C2 | -8.1% | -0.6% | 0.5% | x | -4.4% | -10.5%
CCCCC/C=C\C[C@@H](/C=C/C=C\C/C=C\CCCC(=O)O)OO | x | x | x | x | -0.5%[19.4 µM] | x
Cc1ccc(N2C(=O)/C(=C/c3ccc(CN(CCC#N)S(C)(=O)=O)o3)C(=O)NC2=S)cc1 | 2.24µM* | 35.5µM* | 50.1µM* | 6.31µM* | 17.8µM* | 3.16µM*
CN1C(=O)/C(=C\c2ccc(N3CCCCCC3)cc2)C(=O)NC1=S | -11.3% | -8.1% | -16.9% | -28.7% | -14.9% | -9.9%
O=c1[nH]c(=O)n(Cl)c(=O)n1Cl | x | x | x | x | -3.7%[60.1 µM] | x
NNc1n[nH]c(=S)n1N | -13.4% | -16.4% | 6.7% | 32.3% | -9.5% | 15.8µM*
O=c1c2ccccc2nc(/C=C/c2ccc(O)cc2)n1-c1cccc(O)c1 | 56.2µM* | u | u | 3.98µM* | u | 25.1µM*
CN[C@@H]1C[C@H](c2ccc(Cl)c(Cl)c2)c2ccccc21 | x | x | x | x | -12.0%[19.4 µM] | x
CCCNC(=O)c1c(N)n(CC2CCCO2)c2nc3ccccc3nc12 (stereo not given) | -0.2% | u | -13.2% | 9.9% | -12.2% | 12.1%
CCCCCc1cc(O)c2c(c1)OC(C)(C)C1CC=C(C)CC21 (stereo not given) | x | x | x | x | -2.5%[19.4 µM] | x
O=C1NC(=O)N(c2ccc3c(c2)OCO3)C(=O)/C1=C\c1ccc(-c2ccccc2C(=O)O)o1 | 10µM* | u | 56.2µM* | 10µM* | 79.4µM* | 20µM*
CC[C@@]1(O)C(=O)OCc2c1cc1n(c2=O)Cc2cc3c(N)cccc3nc2-1 | 22.4µM* | u | -16.3% | 50.1µM* | 79.4µM* | u
COC1=C[C@H]2[C@H]3Cc4ccc(OC)c(O)c4[C@@]2(CCN3C)CC1=O | x | x | x | x | -8.6%[19.4 µM] | x
O=C(c1ccc2nc(-c3ccco3)c(-c3ccco3)nc2c1)N1CCC2(CC1)OCCO2 | 15.8µM* | -8.5% | u | 20µM* | u | u
Cc1cccc(NP(=O)(Oc2ccccc2F)Oc2ccccc2F)c1 | -10.5% | -20.0% | -6.0% | -14.7% | -10.5% | 2.9%
CC1C(=O)OC2CCN3CC=C(COC(=O)[C@](C)(O)[C@]1(C)O)C23 (stereo not given in full) | x | x | x | x | -0.8%[60.1 µM] | x
O=C(O)c1cc(O)c(O)c(O)c1 | x | x | x | x | 10µM*! | x
Cc1ccc(NP(=O)(Oc2ccccc2F)Oc2ccccc2F)cc1C | -16.7% | -33.8% | -17.4% | -16.6% | u | 89.1µM*
CN1CC[C@]2(C)c3cc(O)ccc3N(C)[C@@H]12 | x | x | x | x | -3.1%[12 µM] | x
Cc1ccsc1/C=C1\C(=O)NC(=S)N(C)C1=O | -16.7% | 79.4µM* | 50.1µM* | 24.8% | 2.7% | u
CSc1ccccc1NC(=O)CN(C)CC(=O)c1[nH]c(C)c(C(C)=O)c1C | -0.7% | -4.0% | u | x | -10.9% | 27.2%
COc1ccc(Cn2c(N)c(C(=O)NCc3ccco3)c3nc4ccccc4nc32)cc1 | u | -19.2% | -14.9% | 56.2µM* | -16.3% | u
COc1cc2c(cc1O)C[C@H]1NCCc3cc4c(c-2c31)OCO4 | u | 10µM* | u | 39.8µM* | u | 14.1µM*
O=C(NC1CCCCC1)c1cn(CCN2CCOCC2)c2cc(Cl)ccc2c1=O | x | x | x | x | 3.0%[60.1 µM] | x
Oc1ccc2c3c1O[C@H]1c4c(c5ccccc5n4Cc4ccccc4)C[C@@]4(O)C(C2)N(CC2CC2)CC[C@]314 | x | x | x | x | -4.2%[19.4 µM] | x
COc1cccc(-n2c(/C=C/c3ccc(O)c(O)c3)nc3ccccc3c2=O)c1 | 28.2µM* | u | -30.7% | 8.91µM* | -43.2% | 22.4µM*
CN1CCN(c2ccc([N+](=O)[O-])c3no[n+]([O-])c23)CC1 | 89.1µM* | u | -27.7% | -23.6% | -15.3% | 17.8µM*
